Bioassay records deposited in PubChem BioAssay by Sanford-Burnham Center for Chemical Genomics.
Only some compounds are listed: those with a hit (about 4% of all), similar ones and a draw of the others.
tim23-1 inh: tim23-1 yeast growth inhibition. S. cerevisiae tim23-1 growth, BacTiter-Glo luminescence, 24 h. inhibition, % at 20 µM. 1.3% of 330,000 active;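 active = growth inhibition of the mutant yeast at or above 50%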;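 also: temperature-sensitive mutant grown at 25 °C; plate controls were DMSO-treated mutant yeast for no effect and medium wells lacking yeast for full effect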
NALP3 yeast inh: blocks the NALP3 inflammasome reconstituted in yeast; Yeast reconstituted NLRP3/ASC/caspase-1, beta-gal luminescence, 24 h; inhibition, % at 10 µM; 0.39% of 330,000 active; AID 2825;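 active = inhibition of 50% or more; inactive = inhibition below 50%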;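 also: plate controls were induced DMSO wells for no effect and uninduced yeast grown without galactose for full effect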
TIM10 inh: TIM10 yeast growth inhibition. 1.4% of 330,000 active. inhibition, % at 10 µM. S. cerevisiae TIM10 strain growth, BacTiter-Glo luminescence, 24 h;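 active = inhibition of 40% or more at the single tested concentration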;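 also: wild-type TIM10 isogenic control strain grown at permissive 25 °C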
tim10-1 inh: inhibits growth of tim10-1 mutant yeast; S. cerevisiae tim10-1 ts strain growth, BacTiter-Glo, 24 h; inhibition, % at 20 µM; AID 463190; 2.2% of 330,000 active;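 active = inhibition of at least 40%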;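 also: mutant grown at 25 °C; 0% = DMSO wells with yeast and 100% = wells holding no yeast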
NALP1 yeast inh: inhibitors of NALP1 inflammasome in yeast; S. cerevisiae NALP1/ASC/caspase-1 growth, X-gal OD620, 72 h; 0.61% of 280,000 active; AID 2071; inhibition, % at 10 µM; in the data active = inhibition mostly above about 24%, no sharp cut-off; inactive = mostly below about 32%
TIM10 conf: TIM10 yeast growth inhibition, confirmed; shares compounds with TIM10 inh; S. cerevisiae tim10 strain growth, BacTiter-Glo luminescence, 24 h; inhibition, % at 10 µM; 63% of 4,600 active;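 active = inhibition of yeast growth at or above a set limit in either of two replicates at 10 µM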;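 also: this counterscreen used the strain with wild-type TIM10; 0% = yeast with DMSO and 100% = medium wells lacking yeast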
The depositor's hits bear a star; . = not tested or not shown.

SMILES | tim23-1 inh | NALP3 yeast inh | TIM10 inh | tim10-1 inh | NALP1 yeast inh | TIM10 conf
N/N=C1\CCCc2c1[nH]c1ccc([N+](=O)[O-])cc21 | -10.7 | -1.2 | 9.9 | 18.4 | -2.6 | .
O=c1nc2ccccc2c2n1CC(CN1CCN(C(c3ccccc3)c3ccccc3)CC1)N2 (centres undefined) | 20.2 | 9.0 | 9.5 | 0.4 | 9.8 | .
O=[N+]([O-])C(=C1Nc2ccccc2N1)/C(Cl)=C(/Cl)Br | 37.2 | -8.1 | 57.1* | 25.6 | 16.8 | 41.0*
CO/N=C(\c1nonc1N)N1CCN(c2ccc(Cl)cc2[N+](=O)[O-])CC1 | 36.5 | 9.7 | 43.4* | 26.9 | -4.6 | 31.1*
Cc1ccc(-c2csc(NC(=O)C3=NN(c4ccccc4)C(=O)CC3)n2)cc1 | 33.8 | 10.3 | 40.4* | 32.9 | 5.1 | 33.2*
CCc1cccc(C)c1NC(=O)CN1C(=O)NC(CCc2ccccc2)C1=O (centres undefined) | 12.1 | -5.0 | -3.1 | 13.0 | . | .
COCCSc1nnc(NC(=O)c2ccco2)s1 | 15.9 | 18.4 | 67.3* | 6.1 | 23.0 | 12.1
Cc1ccc(Cc2cnc(NC(=O)c3cccs3)s2)cc1 | 49.4 | 23.1 | 54.1* | 35.0 | -8.7 | -15.0
CC(C)N(Cc1ccccc1)C(=O)COC(=O)c1ccc(O)cc1 | 18.4 | 23.7 | -2.1 | 8.1 | . | .
CCn1c(O)c(C=NCc2cccs2)c(=O)n(CC)c1=S | 43.2 | 16.8 | 41.7* | 38.8 | 6.2 | 6.8
CCc1ccccc1N1CC(C(=O)N2Cc3ccccc3CC2C(N)=O)CC1=O (centres undefined) | -8.1 | 13.1 | 0.0 | -3.5 | . | .
Cc1cc(C)cc(CC2CC(=O)N(c3ccc(Cl)cn3)C2=O)c1 (centres undefined) | 48.5 | 25.1 | 51.1* | 29.4 | 13.0 | 23.0
Cc1c(C#N)c(NC(=O)CCl)n(Cc2cccs2)c1C | 15.2 | 6.1 | -12.9 | -1.5 | -25.8 | .
CC(C)(C)C(=O)N/C(N)=N/c1nc2ccccc2o1 | 23.1 | 30.1 | -6.4 | -17.8 | 2.8 | .
COc1ccc(CNC(=O)CSc2cccc3cccnc23)cc1 | -0.4 | -5.4 | 50.9* | 13.7 | . | 11.9
COc1ccccc1CNc1ccc(N2CCCCC2)cc1 | 13.5 | 33.6 | 54.2* | 15.7 | -2.1 | 14.2
CC(C)[C@H](NC(=O)C1CCN(S(=O)(=O)c2ccccc2)CC1)C(=O)NCc1ccncc1 | -12.7 | 4.8 | -2.0 | -0.6 | 13.5 | .
Cc1ccccc1NCC(=O)N/N=C/c1c[nH]c2ccccc12 | 35.3 | 14.9 | 46.7* | 26.9 | 8.8 | 8.4
CC(=O)c1ccc2c(c1)Nc1ccccc1S2 | 16.7 | 34.0 | 87.9* | 15.6 | 2.3 | 2.7
CCc1ccccc1NC(=S)NCCSc1ccc(Cl)cc1 | 17.5 | 24.9 | 54.7* | 35.4 | 3.9 | 40.1*
COc1nnc(-c2ccc(N3CCOCC3)c(NC(=O)c3ccccc3)c2)c2ccccc12 | 42.0 | 2.5 | 40.1* | 28.0 | 2.2 | 24.0
CC(NC(=S)Nc1ccc(F)cc1)C(c1cccs1)N1CCOCC1 (centres undefined) | 16.4 | 18.7 | 7.6 | 23.2 | 11.8 | .
O=C1/C(=C\c2cccnc2)CCc2ccccc21 | 39.8 | 11.3 | 44.1* | 39.6 | -2.6 | 40.3*
CCN(CC)S(=O)(=O)c1ccc(N2CCOCC2)c(NC(=O)C2=COCCO2)c1 | 10.8 | -3.8 | -2.0 | -0.6 | 8.4 | .
CN1c2ccccc2C(C)(C)[C@]12C=Cc1cc(O)ccc1O2 | 41.6 | 28.2 | 45.2* | 35.8 | 19.1 | 34.9*
SMILES | tim23-1 inh | NALP3 yeast inh | TIM10 inh | tim10-1 inh | NALP1 yeast inh | TIM10 conf
O=C1NC(=Nc2ccccc2Cl)S/C1=C\c1cccc([N+](=O)[O-])c1O | 34.1 | 5.2 | 13.5 | 30.5 | 9.6 | .
Cc1ccccc1Nc1nc(N)c2ccccc2n1 | 27.5 | 17.4 | 22.8 | 28.0 | 13.9 | .
CC(Cc1ccsc1)NC(=O)CCc1nnc(COc2ccccc2)o1 (centres undefined) | 8.7 | 20.8 | 1.8 | 4.3 | 5.2 | .
Cc1ccc(S(=O)(=O)NC(=O)COc2ccccc2C)c(C)c1 | 11.8 | -16.7 | 10.6 | 9.4 | 11.8 | .
COc1ccc(-c2csc(NC3OC(=O)c4c3ccc(OC)c4OC)n2)cc1OC (centres undefined) | 0.4 | 26.3 | -4.0 | -8.1 | 13.4 | .
O=C(Nc1ccc(NC(=O)C2CCCCC2)nc1)c1cccs1 | 46.9 | -8.6 | 47.5* | 22.1 | -1.3 | 22.8
Fc1ccccc1NC(=S)NN(Cc1ccccc1)c1ccccc1 | 41.7 | 6.0 | 43.6* | 32.7 | -0.8 | 37.5*
O=C1CC(c2cccs2)Sc2nc3ccccc3n21 (centres undefined) | 38.9 | -6.5 | 29.1 | 26.1 | -2.9 | .
CS(=O)(=O)N1CCN(c2ccc(NC(=O)c3ccccc3)cc2)CC1 | -3.8 | 1.7 | 13.7 | -5.0 | 16.4 | .
